From PubChem BioAssay AID1159580 (chemical genetic matrix, 2015)
Where “and” joins values, the source holds several entries; their conditions need not be identical. Identical values can stand only once. Hit rate of the full screen: of about 5,500 compounds, about 2,000 (36%) were called active. Not shown: some 18% with an inconclusive outcome. No stated cut-off is given here; in the data, active means normalized growth mostly below about 0.91 (no sharp cut-off); inconclusive means no clear call, values can overlap the other calls; inactive means mostly above about 0.92. This is one part of the list.

Assay: chemical genetic growth profiling, strain panel (AID 1159580);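 further: tested at 20 µM; growth read once vehicle control cultures reached saturation at 30 °C; 1 = growth at the plate median or of vehicle wells; lower values mean less growth of the strain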
Details: S. cerevisiae deletion strains, growth OD

Measured: normalized growth

NC(=O)CN1CCCC1=O
inactive: locus YAL013W, strain DEP1, active compounds read low 1.01 and 1 | locus YAL021C, strain ccr4, active compounds read low 0.982 | locus YAL026C, strain drs2, active compounds read low 0.988 | locus YAL030W, strain snc1, active compounds read low 0.992 | locus YAL040C, strain CLN3, active compounds read low 0.986 | locus YBL061C, strain skt5, active compounds read low 0.985 | locus YBR009C, strain hhf1, active compounds read low 1 | locus YBR021W, strain FUR4, active compounds read low 1.02 | locus YBR023C, strain chs3, active compounds read low 0.991 | locus YBR171W, strain sec66, active compounds read low 0.982 | locus YBR229C, strain ROT2, active compounds read low 1.01 | locus YBR231C, strain swc5, active compounds read low 1 | locus YBR279W, strain paf1, active compounds read low 0.99 | locus YCL011C, strain gbp2, active compounds read low 0.999 | locus YCL016C, strain dcc1, active compounds read low 0.986 | locus YCL029C, strain bik1, active compounds read low 1.02 | locus YCL061C, strain MRC1 (second series), active compounds read low 1 | locus YCL061C, strain MRC1, active compounds read low 0.981 | locus YCL069W, strain vba3, active compounds read low 0.996 | locus YCR088W, strain abp1, active compounds read low 0.978 | locus YDL005C, strain med2, active compounds read low 0.996 | locus YDL035C, strain GPR1, active compounds read low 1.02 | locus YDL040C, strain nat1, active compounds read low 0.993 | locus YDL074C, strain BRE1, active compounds read low 0.985 | locus YDL101C, strain DUN1, active compounds read low 0.999 | locus YDL134C, strain PPH21, active compounds read low 1.02 | locus YDL185W, strain tfp1, active compounds read low 1.01 | locus YDL192W, strain arf1, active compounds read low 1.01 | locus YDR001C, strain nth1, active compounds read low 0.993 | locus YDR069C, strain doa4, active compounds read low 1 | locus YDR101C, strain arx1, active compounds read low 0.991 | locus YDR137W, strain rgp1, active compounds read low 0.98 | locus YDR159W, strain sac3, active compounds read low 1.01 | locus YDR162C, strain NBP2, active compounds read low 1.01 | locus YDR195W, strain ref2 0.976 | locus YDR297W, strain sur2, active compounds read low 0.989 | locus YDR318W, strain mcm21, active compounds read low 1.01 | locus YDR334W, strain swr1, active compounds read low 0.979 | locus YDR335W, strain msn5, active compounds read low 0.989 | locus YDR363W, strain ESC2, active compounds read low 0.983 | locus YDR388W, active compounds read low 1.01 | locus YDR392W, strain spt3, active compounds read low 0.916 | locus YDR502C, strain sam2, active compounds read low 1.01 | locus YEL003W, strain gim4, active compounds read low 0.999 | locus YEL037C, strain rad23, active compounds read low 0.986 | locus YEL061C, strain CIN8 (second series), active compounds read low 0.984 | locus YEL061C, strain CIN8, active compounds read low 1.01 | locus YER002W, strain NOP16, active compounds read low 1 | locus YER015W, strain faa2, active compounds read low 1.01 | locus YER016W, strain bim1, active compounds read low 0.996 | locus YER110C, active compounds read low 1.02 | locus YER111C, strain swi4, active compounds read low 0.988 | locus YER155C, strain BEM2 (second series), active compounds read low 0.975 | locus YER155C, strain BEM2, active compounds read low 1.01 | locus YER167W, strain BCK2, active compounds read low 1.01 | locus YFR010W, strain ubp6, active compounds read low 0.972 | locus YGL078C, strain dbp3, active compounds read low 1.02 | locus YGL086W, strain mad1, active compounds read low 1 | locus YGL167C, strain pmr1, active compounds read low 0.986 | locus YGL173C, strain kem1, active compounds read low 0.998 | locus YGL227W, strain vid30, active compounds read low 0.998 | locus YGL240W, strain doc1, active compounds read low 0.993 | locus YGL248W, strain PDE1, active compounds read low 0.994 | locus YGL253W, strain hxk2, active compounds read low 1 | locus YGR078C, strain PAC10, active compounds read low 0.991 | locus YGR135W, strain pre9, active compounds read low 1.02 | locus YGR252W, strain gcn5, active compounds read low 0.997 | locus YHR013C, strain ard1, active compounds read low 0.963 | locus YHR027C, strain rpn1, active compounds read low 0.988 | locus YHR030C, strain SLT2, active compounds read low 1 and 0.994 | locus YHR079C, strain IRE1 (second series), active compounds read low 1.01 | locus YHR079C, strain IRE1, active compounds read low 0.995 | locus YHR094C, strain hxt1, active compounds read low 1.01 | locus YHR129C, strain ARP1, active compounds read low 1.01 | locus YHR142W, strain chs7, active compounds read low 0.971 | locus YHR200W, strain rpn10, active compounds read low 1.01 | locus YIL066C, strain RNR3, active compounds read low 1.01 | locus YIL073C, strain SPO22, active compounds read low 1.08 | locus YIL125W, strain kgd1, active compounds read low 1.01 | locus YIR030C, strain dcg1, active compounds read low 1.01 | locus YJL092W, strain hpr5, active compounds read low 0.989 | locus YJL095W, strain BCK1 (second series), active compounds read low 0.995 | locus YJL095W, strain BCK1, active compounds read low 0.992 and 0.977 | locus YJL115W, strain asf1, active compounds read low 0.985 | locus YJL129C, strain trk1, active compounds read low 0.998 | locus YJL134W, strain LCB3, active compounds read low 0.997 | locus YJL154C, strain vps35, active compounds read low 0.987 | locus YJL164C, strain tpk1, active compounds read low 0.998 | locus YJL166W, strain qcr8, active compounds read low 0.968 | locus YJL168C, strain set2, active compounds read low 1 | locus YJL187C, strain SWE1 (second series), active compounds read low 1 | locus YJL187C, strain SWE1, active compounds read low 0.982 | locus YJR043C, strain POL32, active compounds read low 1.01 | locus YJR066W, strain TOR1, active compounds read low 0.951 | locus YJR075W, strain HOC1, active compounds read low 1 and 0.993
